This is a sample that favours compounds with a hit; in the whole collection about 5.2% have one here.
TrxR1 substrate = rat thioredoxin reductase 1 substrate activity; O89049; 0.01% of 390,000 active; purified TrxR1 substrate turnover, NADPH consumption readout; AID 588456; Potency, µM (series often up to 114 µM), for inactives: at the top dose activity change, negative = substrate turnover; note: nearly all actives have a fitted effect of over 50% in size
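Rat TrxR1, dispensed at 90 nM, was prereduced with 400 uM NADPH (final) for 5 min at ~22 deg C, then incubated with compound 15 min before 400 uM selenite. A first-read NADPH fluorescence drop versus no-compound background flagged substrates.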
rTrxR1 inhibitor = blocks rat thioredoxin reductase 1; O89049; recombinant rTrxR1, NADPH fluorescence consumption, selenite substrate; Potency, µM (doses to about 114 µM), for inactives: at the top dose activity change, negative = inhibition, hits mostly inhibitors; 1% of 390,000 active; AID 588453; note: nearly all actives have a fitted effect of over 65% in size
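Rat TrxR1 (90 nM in the dispensed reagent) was pre-reduced with 400 uM NADPH for 5 min at room temperature, then incubated with compound for 15 min. After 400 uM selenite was added, NADPH fluorescence (Ex 340/Em 450 nm) was followed for 8 min.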
PLK1 PBD inh = PLK1 (human) polo-box domain binding inhibition | P53350 | Potency, µM, for inactives: max response, negative = inhibition, hits mostly inhibitors | Plk1 PBD binding of FITC phosphopeptide, fluorescence polarization | AID 720504 | 2.8% of 360,000 active; note: series mostly up to about 57 µM; nearly all actives have a fitted effect of over 65% in size
IDH1 R132H inh = human IDH1 R132H inhibition | O75874 | Potency, µM (titrated, usually from 76.6 µM), for inactives: at the highest dose activity change, negative = inhibition, usual class: inhibitors | IDH1-R132H enzyme, NADPH consumption, diaphorase/resazurin fluorescence | 0.093% of 390,000 active; note: nearly all actives have a fitted effect of over 65% in size
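IDH1-R132H (0.5 ug/mL) preincubated 30 min with compound, then NADPH (0.016 mM) and alpha-KG (2 mM) added; 80 min at RT, pH 7.5. Remaining NADPH coupled via diaphorase/resazurin to fluorescence (540/590 nm); concentration-response curves normalized to no-enzyme control.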
Sfp PPTase inh = inhibitors of Bacillus subtilis Sfp phosphopantetheinyl transferase; Q9F4F7; Biochemical Sfp PPTase activity, qHTS; Potency, µM, for inactives: largest response in the series, negative = inhibition, actives largely listed as inhibitors; 3.5% of 310,000 active;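 note: the enzyme is Sfp with the accession as filed and its product quenches rhodamine fluorescence; 0% = enzyme reaction without inhibitor and -100% = no enzyme wells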
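Reaction rates are the 30-min fluorescence difference (ex 525, em 598 nm) in wells containing 15 nM Sfp, 5 uM rhodamine-CoA and 12.5 uM BHQ-2-YbbR at pH 7.6 with 10 mM MgCl2.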
VDR inh = inhibitors of human vitamin D receptor. 0.93% of 400,000 active. P11473. Potency, µM, for the others: max response, negative = inhibition, most hits filed as inhibitors. VDR-SRC2-3 peptide fluorescence polarization, 2 h
Target sequence (P11473 whole entry, looked up): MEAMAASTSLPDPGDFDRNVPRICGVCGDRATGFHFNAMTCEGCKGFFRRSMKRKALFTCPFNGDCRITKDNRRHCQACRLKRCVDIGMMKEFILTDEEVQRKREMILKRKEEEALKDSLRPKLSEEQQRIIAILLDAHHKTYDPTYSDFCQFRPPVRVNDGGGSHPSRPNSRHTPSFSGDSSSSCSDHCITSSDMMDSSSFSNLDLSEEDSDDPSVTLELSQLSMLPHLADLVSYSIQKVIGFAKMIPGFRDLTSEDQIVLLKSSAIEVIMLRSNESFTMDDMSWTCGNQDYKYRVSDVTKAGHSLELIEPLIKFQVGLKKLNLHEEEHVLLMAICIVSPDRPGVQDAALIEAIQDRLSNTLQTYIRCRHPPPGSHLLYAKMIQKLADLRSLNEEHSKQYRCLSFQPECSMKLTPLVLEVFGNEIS
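Compounds are added to VDR with labelled SRC2-3 coactivator peptide and held 2 h at room temperature. Inhibition of the VDR–peptide interaction is then read as a change in fluorescence polarization.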
* marks the source's active call; other numbers are inactive results; ? = inconclusive; · = no result given; [ ] = dose if it differs, or a comment. Calls come from the whole dose curve; as a rule, active = well fitted curve in the direction sought with a large enough effect; inconclusive = small, poorly fitted or top-dose-only effect, or another doubt; inactive = no such curve, though single readings can be large; an effect the other way counts as inactive or inconclusive. Unless noted, % is set by controls: 0 for no effect and ±100 for the full control effect; potency is the fitted concentration of half-maximal effect.

SMILES	TrxR1 substrate	rTrxR1 inhibitor	PLK1 PBD inh	IDH1 R132H inh	Sfp PPTase inh	VDR inh
CC(=O)Nc1nc(C)c(S(N)(=O)=O)s1	-5%	7%	-6%	-4%	31%	-18%
CCOc1cc(C2CC(=O)NC3=C2C(=O)C(C(=O)OC)C(C)C3)cc(Br)c1O (configuration not stated)	4%	24%[57.1 µM]	-13%	5%	50µM*	13%
C=CCN(C(=O)Nc1ccc(Cl)cc1)C1CC(=O)N(c2ccc(OC)cc2)C1=O (configuration not stated)	1%	7%	-5%	11%	8%	-2%
CCOC(=O)CCCCC(=O)c1[nH]c(=O)[nH]c1CSc1nc2ccccc2[nH]1	-2%	3.2µM*	?	7%	-12%	1%
Cc1cc(/C=C/c2ccnc3ccccc23)ccc1N(C)C	-11%	-8%	·	·	·	·
NC[C@H](Cc1ccccc1)NCCCCC1CCCCC1	7%	9%	-2%	-5%	·	-14%
Clc1cccc(-c2sc(Nc3ccccc3)n[n+]2-c2ccccc2)c1Cl	-7%	-19%	?	-1%	50µM*	-22%
O=C(Nc1ccc2nccnc2c1)Nc1ccccc1Cl	-6%	2%	24µM*	-6%	?	?
CC(=O)N[C@H]1[C@H]([C@H](O)[C@H](O)CO)O[C@](O)(C(=O)O)C[C@@H]1O	0%	2%	-9%	1%	·	12%
O=C(NCc1cccnc1)[C@@H]1CC=C[C@@H]2CCN(C3CCCCC3)C(=O)[C@@H]21	5%	11%	·	·	·	·
CCS(=O)(=O)N1Cc2cc(C(=O)N(C)C)nc(-c3cccc(-c4ccc(F)cc4)c3)c2[C@H]1CCO	·	·	-3%	·	·	·
Cc1cc(C(=O)OCC(=O)N2CCCC2)c2ccccc2n1	12%[57.1 µM]	-3%[11.4 µM]	-5%	1%	7%	-14%
CC1C=C[C@@H]2[C@H](C1)C(=O)N(Cc1ccccc1)[C@H]2c1ccccc1Br (some centres not stated)	·	·	·	·	-15%	45µM*
CCN(CCC(=O)O)c1ccc(/C=C/c2ccnc3ccccc23)cc1	-9%	-15%	·	·	·	·
COc1ccc2[nH]c3c(c2c1)CCN1C(=O)C(CC(=O)NCCc2ccccn2)C[C@H](C(=O)N2CCOCC2)[C@@]31CCC1CCCC1 (some centres not stated)	-5%	-26%	30µM*	-15%	·	?
CC1(C)CC(=O)C2=C(C1)NC1=C(C(=O)c3ccccc31)C2c1cccnc1 (configuration not stated)	-6%	-14%	?	6%	2%	1%
O=c1c2c(-c3ccccc3)csc2nc2n1CCC2	-12%[11.4 µM]	13%[11.4 µM]	?	8%	32µM*	-7%
CCCc1cc(C(N)=O)c(NC(=O)c2ccoc2C)s1	6%[57.1 µM]	-16%	30µM*	5%	13µM*	-5%
Cn1ncc2c(=S)nc(Cl)[nH]c21	-14%	7.1µM*	27µM*	11%	·	?
Cc1cc(C)cc(C(=O)NCC(=O)OCC(=O)N(C)c2ccccc2)c1	-11%	17%[57.1 µM]	24µM*	-1%	12%	-18%
CC(C)(C)OC(=O)[C@H](Cc1ccccc1)NC(=O)c1nc[nH]c1C(=O)N1CCN(c2ccccc2)CC1	-11%	1%	21µM*	-1%	9%	?
CCS(=O)(=O)c1ncc(Cl)c(C(=O)Nc2c(C(=O)Nc3cccc(C)c3)oc3ccccc23)n1	6%	9%	·	-19%	·	9%
CCCCn1c(=NC(=O)c2cc3ccccc3o2)c(C(=O)OCC)cc2c(=O)n3ccccc3nc21	8%	2%	·	-24%	·	-9%
CCCCc1c(C)nc2cc(-c3ccco3)[nH]n2c1=O	18%[57.1 µM]	-11%[57.1 µM]	-14%	4%	5%	1%
CN(C(=S)NC(=O)Cc1ccccc1)c1ccccc1	5%[57.1 µM]	-4%[57.1 µM]	30µM*	-4%	18µM*	-28%
SMILES	TrxR1 substrate	rTrxR1 inhibitor	PLK1 PBD inh	IDH1 R132H inh	Sfp PPTase inh	VDR inh
COc1ccc(S(=O)(=O)c2nnn(-c3ccc(C)c(Cl)c3)c2C)cc1	-7%	23%	·	-3%	·	-4%
Cc1ccc(C(=O)Nc2nc3ccccc3c(=O)s2)cc1	1%	46%	-19%	4%	56µM*	?
COc1ccc(CN2C(=O)C(CC(=O)NC3CC3)CC(C(=O)N(C)C)=C2C)cc1 (configuration not stated)	·	·	-6%	0%	·	·
CCCNc1cc(=S)nc(N)[nH]1	0%	?	19µM*	-12%	?	-6%
Cc1ccc(-c2ccc(/C=N/N=C3/NC(=O)C(CC(=O)O)S3)o2)c([N+](=O)[O-])c1 (configuration not stated)	?	-32%	-16%	16%	20µM*	?
CCCc1nc2c(C)cc(Br)cn2c1Cc1ccccc1C(F)(F)F	·	·	-8%	·	·	·
COc1ccc(-c2nc3cnc(Nc4ccccc4)nc3n(CCC#N)c2=O)cc1	·	·	·	·	13%	4%
COc1cc(C(C[N+](=O)[O-])c2c(-c3ccccc3)cc3ccccn23)cc(OC)c1OC (configuration not stated)	0%	1.8µM*	-12%	0%	56µM*	-15%
Cc1ccc(NC(=O)CCC(=O)c2ccc(F)cc2)cc1Cl	-10%	-11%	-6%	0%	14%	5%
CN(C(=O)COC(=O)c1ccc(=O)n(Cc2ccccc2)n1)c1ccccc1	-1%	6%	17µM*	7%	-3%	?
COc1ccc(C2C(C#N)=C(N)Oc3c2oc(CO)cc3=O)cc1 (configuration not stated)	-1%	23%	-9%	-3%	56µM*	-8%
Cc1sc(NC(=O)C2C3CCC(C3)C2C(=O)O)c(C(N)=O)c1-c1ccc(C(C)(C)C)cc1 (configuration not stated)	-1%[57.1 µM]	-9%[57.1 µM]	?	0%	-22%	-21%
c1ccc(OCc2nn3c(Cn4cnc5ccccc54)nnc3s2)cc1	6%[57.1 µM]	?	24µM*	4%	?	?
N#Cc1c(NC(=O)c2cnn3cccnc23)sc2c1CCCC2	-2%	13%	24µM*	-14%	45µM*	3%
Nc1cc(C(=O)O)ccc1Sc1ccccc1C(=O)O	6%[11.4 µM]	5%[11.4 µM]	11µM*	2%	16µM*	?
O=C(O)c1cc(=O)n(Cc2ccccc2)c(=O)[nH]1	7%[57.1 µM]	10%[57.1 µM]	0%	2%	?	-12%
COc1ccc(C(C#N)=C2C=C(Cl)C(=NO)C=C2Cl)cc1	·	·	21µM*	?	·	·
Cc1ccc2nc(-c3cccc(NC(=O)CSc4ccc(Cl)cc4)c3)oc2c1	40%	32%	·	·	·	1%
COc1cc(OC)c(-c2sc(Nc3ccccc3)n[n+]2-c2ccc(F)cc2)cc1OC	-10%	-8%	-12%	-1%	11%	-5%
CCCCN(C)C(=O)C1CCCN(c2ncnc3onc(C)c23)C1 (configuration not stated)	1%	16%	·	1%	·	7%
Cc1ccc(NC(=O)COC(=O)C2=NN(c3ccccc3)C(=O)CC2)c(Br)c1	-15%	-4%	-3%	-2%	·	1%
CCNC(=S)NNC(=O)c1cc(C)on1	-1%	-25%	4%	0%	56µM*	8%
CCC(=O)Nc1c(-c2cccs2)c(=O)c2ccccc2n1C	1%	0%	-4%	0%	89µM*	-8%
COc1ccccc1-c1nn(Cc2ccccc2)cc1C(=O)NCC(c1ccco1)N1CCCC1 (configuration not stated)	2%	-1%	3%	10%	·	11%

High-throughput results deposited in PubChem BioAssay by National Center for Advancing Translational Sciences (NCATS).
